The record followed here is PubChem BioAssay (NCATS).

Test [1] has as its target Glutathione peroxidase 1 (Homo sapiens) (UniProt P07203). Put plainly: Primary qHTS Assay for Inhibitors of Recombinant Selenoprotein Glutathione Peroxidase 1 (GPX1) (AID 1845191). Also: nearly all actives have a fitted effect of over 65% in size. The note with it: outcome: dose series up to 48.8 µM. The method in brief:
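10 nM GPX1 + cpd, 30 min RT; start w/ 1 mM GSH, 0.5 mM cumene hydroperoxide, 0.5 mM NADPH, 100 nM GR, 0.01% BSA; buffer 50 mM Tris-HCl pH 7.5, 2 mM EDTA, 150 mM NaCl; Fl 340/450, 0 & 15 min.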
A general note: Quantitative high-throughput screening tests each substance at several concentrations.

For test [2], the target named is Metallo-beta-lactamase type 2 (Klebsiella pneumoniae) (UniProt C7C422). Briefly: qHTS to identify inhibitors of the New Delhi Metallo-beta-lactamase (NDM): assay validation screen against the NCATS LOPAC Collection (AID 1794843).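 Also: nitrocefin turnover by NDM-1 measured as 485 nm absorbance at plateau; series mostly up to about 38 µM.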 The method in brief:
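NDM-1 at 2 nM final in 50 mM HEPES pH 7.0 with 1 uM ZnSO4 and 0.01% Tween20 was preincubated with library compounds in DMSO. Nitrocefin (50 uM stock) was then added, and absorbance at 485 nm was read at the kinetic plateau.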

Test [3] in a line: Quantitative High-Throughput drug screen in 47 multiple myeloma cell lines against the NCATS MIPE library collection: FR4_PLB cell viability assay (AID 1918924; also: nearly all actives have a fitted effect of over 35% in size). The method in brief: (§1)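 Primary qHTS used for cherry-picking: cells at 500/well, library compounds for 48 h (37C, 5% CO2), luminescent ATP assay.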
Test [4] is described as follows: Quantitative High-Throughput drug screen in 47 multiple myeloma cell lines against the NCATS MIPE library collection: EJM_DSMZ cell viability assay (AID 1918926; also: nearly all actives have a fitted effect of over 30% in size). The method in brief:
(§2)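 CellTiter-Glo luminescence (ATP) after 48 h compound exposure, 37C/5% CO2; 500 cells/well; MIPE 4.0 approved/investigational drugs pinned in; DMSO = 100%, media only = 0% viability.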

Test [5] can be described thus: Quantitative High-Throughput drug screen in 47 multiple myeloma cell lines against the NCATS MIPE library collection: AMO1_DSMZ cell viability assay (AID 1918927; also: nearly all actives have a fitted effect of over 30% in size). Summed up:
as §2

A short description of test [6]: Quantitative High-Throughput drug screen in 47 multiple myeloma cell lines against the NCATS MIPE library collection: Karpas620_DSMZ cell viability assay (AID 1918959). Also: nearly all actives have a fitted effect of over 30% in size. The method in brief:
as §1

Test [7] is described as follows: Quantitative High-Throughput drug screen in 47 multiple myeloma cell lines against the NCATS MIPE library collection: KMM1_JCRB cell viability assay (AID 1918960). Also: nearly all actives have a fitted effect of over 30% in size. Also: potency is read from the fitted curve at half-maximal effect. Summed up: (§3)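 Myeloma cells, 500 per well, were exposed to MIPE 4.0 drugs by pin transfer for 48 h at 37 °C, 5% CO2. Viability was read as ATP luminescence with CellTiter-Glo, normalised to DMSO-only (100%) and medium-only (0%) wells.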

Test [8] can be described thus: Quantitative High-Throughput drug screen in 47 multiple myeloma cell lines against the NCATS MIPE library collection: JIM3_ECACC cell viability assay (AID 1918963; also: nearly all actives have a fitted effect of over 35% in size). Summed up: as §1
The nature of test [9]: Quantitative High-Throughput drug screen in 47 multiple myeloma cell lines against the NCATS MIPE library collection: JIM1_ECACC cell viability assay (AID 1918964; also: potency is read from the fitted curve at half-maximal effect). The method in brief: as §2
Test [10] is described as follows: HepG2 viability counterscreen (readout 2: ATP content) against the NCATS DSHEA and TCM libraries (AID 1794840). Summed up: (§4)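 Same wells read twice: first fluorescence from cleaved GF-AFC substrate (25 uM final, 30 min, 37C) for live-cell protease, then CellTiter-Glo luminescence after 30 min at room temperature for ATP. HepG2 cells were exposed ~24 h to substances.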
A general note: The purpose of a counterscreen is to sort out artefacts and off-target activity.

Test [11] can be described thus: HepG2 viability counterscreen (readout 1: protease activity) against the NCATS DSHEA and TCM libraries (AID 1794841).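 Also: cells exposed to compounds for about 24 h before the protease read.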 The method in brief: as §4
In test [12] the target is Phospholipid hydroperoxide glutathione peroxidase GPX4 (Homo sapiens) (UniProt P36969). Put plainly: Primary qHTS Assay for Inhibitors of Recombinant Selenoprotein Glutathione Peroxidase 4 (GPX4) (AID 1845192). Also: nearly all actives have a fitted effect of over 65% in size. The method in brief: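 NADPH consumption, followed by fluorescence at 340/450 nm between 0 and 15 min, reports GPX4 activity via coupled glutathione reductase (100 nM). Enzyme 200 nM was pre-exposed to compound 30 min; 0.5 mM cumene hydroperoxide and 1 mM GSH served as substrates.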

Test [13] has as its target Luciferin 4-monooxygenase (Photinus pyralis) (UniProt P08659). Put plainly: Primary firefly luciferase (FLuc) qHTS assay for identification of artifact compounds. (AID 1845220). Also: nearly all actives have a fitted effect of over 60% in size. To be noted: outcome: dose series up to 54.1 µM. Summed up: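 Compounds sat 15 min at room temperature with 10 uM luciferin and 10 uM ATP (pH 7.6 Tris acetate). Firefly luciferase (10 nM final) was then added, and luminescence was read 5 min later. Data normalized to no-enzyme and DMSO controls were Hill-fitted.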

Test [14] in a line: Primary fluorescence-based thiol-reactive (MSTI) qHTS assay for identification of artifact compounds. (AID 1845221).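 Also: series mostly up to about 54 µM; thiol-reactive compounds lower the probe fluorescence signal; nearly all actives have a fitted effect of over 65% in size.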 Summed up: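 Reactivity toward the thiol probe MSTI (4 uM) is scored by fluorescence at Ex/Em 525/598 nm after 1 h at room temperature. Acetyl-MSTI and MSTI define the activity scale.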
For test [15], the system named is Nanoluciferase (engineered Oplophorus gracilirostris luciferase). Put plainly: Primary Nanoluciferase (NLuc) qHTS assay for identification of artifact compounds. (AID 1845222). Also: series mostly up to about 54 µM. Summed up: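 Luminescence from secreted NLuc (filtered, 1:55-diluted S16 cell medium) read 5 min after Nano-Glo substrate; compounds preincubated 15 min, RT. Hill fits of inhibition normalized to DMSO and no-enzyme.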

Test [16] is described as follows: Quantitative High-Throughput drug screen in 47 multiple myeloma cell lines against the NCATS MIPE library collection: ARP1_JJKsccF8 cell viability assay (AID 1918928; also: nearly all actives have a fitted effect of over 40% in size). Summed up: as §3
Test [17] is described as follows: Quantitative High-Throughput drug screen in 47 multiple myeloma cell lines against the NCATS MIPE library collection: ARD_JJKsccE7 cell viability assay (AID 1918929). Summed up:
as §2

A short description of test [18]: Quantitative High-Throughput drug screen in 47 multiple myeloma cell lines against the NCATS MIPE library collection: Delta47_JCRB cell viability assay (AID 1918925; also: nearly all actives have a fitted effect of over 45% in size). Summed up:
as §2

Each structure is given as a SMILES string. Inconclusive results are not listed. Entries that show only a call come without a potency. Active and inactive are the calls of the source. Calls follow the shape of the dose curve; as a rule, active = well fitted curve in the direction sought with a large enough effect; inconclusive = small, poorly fitted or top-dose-only effect, or another doubt; inactive = no such curve, though single readings can be large; an effect the other way counts as inactive or inconclusive.

Metallo-beta-lactamase type 2 (Klebsiella pneumoniae), sequence (C7C422 whole entry, looked up): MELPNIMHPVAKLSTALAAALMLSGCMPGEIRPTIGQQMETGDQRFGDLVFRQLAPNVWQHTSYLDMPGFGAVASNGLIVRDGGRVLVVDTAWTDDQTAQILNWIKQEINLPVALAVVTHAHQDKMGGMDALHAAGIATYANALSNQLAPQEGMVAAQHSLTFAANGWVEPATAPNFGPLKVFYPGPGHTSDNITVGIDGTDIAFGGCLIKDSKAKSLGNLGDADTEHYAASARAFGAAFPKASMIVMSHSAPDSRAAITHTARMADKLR
Glutathione peroxidase 1 (Homo sapiens), sequence (P07203 whole entry, looked up): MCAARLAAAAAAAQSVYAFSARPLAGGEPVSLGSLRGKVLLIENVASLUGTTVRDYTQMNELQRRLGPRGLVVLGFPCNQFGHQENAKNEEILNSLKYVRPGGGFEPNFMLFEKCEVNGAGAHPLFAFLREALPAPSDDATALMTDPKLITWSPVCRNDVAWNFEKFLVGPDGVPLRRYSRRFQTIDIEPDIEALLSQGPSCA
Phospholipid hydroperoxide glutathione peroxidase GPX4 (Homo sapiens), sequence (P36969 whole entry, looked up): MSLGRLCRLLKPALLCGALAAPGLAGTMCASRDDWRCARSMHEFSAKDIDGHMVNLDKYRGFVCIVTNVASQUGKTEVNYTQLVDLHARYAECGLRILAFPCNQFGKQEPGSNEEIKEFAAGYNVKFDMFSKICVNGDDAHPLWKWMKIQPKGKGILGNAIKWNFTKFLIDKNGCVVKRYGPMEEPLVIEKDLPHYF

On to `NC(=O)OCCCc1ccccc1`, for which the outcome in test [1] was inactive.
Consider `C=CC[C@]1(O)CC[C@H]2[C@@H]3CCC4=CC(=O)CCC4=C3C=C[C@@]21C`, for which, in test [1], the result was inactive.
On the same count and under the same terms, in the case of `C[C@@H]1CC[C@H]2[C@@H](C)C(=O)O[C@@H]3O[C@@]4(C)CC[C@@H]1[C@]32OO4` it was “inactive”.
`COc1ccc(C(=O)N2CCCC2=O)cc1`: the molecule was classed as inactive in test [2] and in test [1]. Moreover, the Potency result in test [3], in test [4], in [5], in [6] and in test [8] was “inactive” in each case. Further, the values for the Potency in test [7] and in test [9] were 1870 nM (active) and 3320 nM (active), respectively.
In the case of `O=C1CN2CCOC2(c2ccccc2Cl)c2cc(Cl)ccc2N1` (configuration not stated), the outcome in test [1] was inactive.
In the case of `C[C@]12CC[C@H](O)CC1=CC[C@@H]1[C@@H]2CC[C@]2(C)C(=O)CC[C@@H]12`, the result in test [10], in test [11], in test [13], in test [14] and in [15] was inactive. For the same molecule, the Potency entry in [12] is “inactive”.
`Clc1ccc(CSC(Cn2ccnc2)c2ccc(Cl)cc2Cl)cc1` (configuration not stated): the outcome in [1] was inactive.
In the case of `C#C[C@]1(O)C=C[C@H]2[C@@H]3CCC4=CC(=O)CC[C@@H]4[C@H]3CC[C@@]21CC`, the outcome in test [1] was inactive.
`COP(=O)(OC)C(O)C(Cl)(Cl)Cl` (configuration not stated): the result in test [1] was inactive. For the same molecule, in test [12], the Potency result was “inactive”.
Turning to `CCOC(=O)C1(c2ccccc2)CCN(CCc2ccc(N)cc2)CC1`, in [1], the result was inactive. In test [12], the Potency result is “inactive”.
For `CCCCCCCCC(=O)NCc1ccc(O)c(OC)c1`, in test [1], the outcome was inactive.
The same measure, in the same setting: in the case of `C=CCOC(Cn1ccnc1)c1ccc(Cl)cc1Cl` (configuration not stated) it was “inactive”; in that of `C=CCN1CC[C@]23CCCC[C@H]2[C@H]1Cc1ccc(O)cc13`, “inactive”; in that of `CC(Cc1ccccc1)NCCCCl` (configuration not stated), “inactive”.
On the same count and under the same terms, in the case of `N#Cc1nn(-c2c(Cl)cc(C(F)(F)F)cc2Cl)c(N)c1S(=O)C(F)(F)F` (configuration not stated) it was “inactive”.
Consider `CC(Cc1ccccc1)NCc1ccccc1Cl` (configuration not stated), for which, in [1], the outcome was inactive. Also, the Potency result in test [12] was “inactive”.
For `Clc1ccc(C(OCCN2CCCCC2)c2ccccc2)cc1` (configuration not stated), the result in test [1] was inactive.
`O=C(O)c1nn(Cc2ccc(Cl)cc2Cl)c2ccccc12`: the molecule was called inactive in [2]. Moreover, the Potency entry in [12], in test [4], in [16], in test [17], in test [8] and in [9] was “inactive” throughout.
`COC(=O)C1=CCCN(C)C1`: in test [2], the result was inactive. Also, the Potency entry in [3], in [18], in test [4], in [16], in [6] and in test [7] was “inactive” in each case. Besides, the Potency entry in test [8] was “inactive”.
With `CC1COC2(c3ccccc3Cl)c3cc(Cl)ccc3NC(=O)CN12` (configuration not stated), in test [1], the outcome was inactive.
The same measure, in the same setting: for `CN(C)C(=O)Oc1cc(OC(=O)N(C)C)cc(C(O)CNC(C)(C)C)c1` (configuration not stated) the value was “inactive”.
With `CN(C)C(=S)SSC(=S)N(C)C`, the outcome in [1] was inactive. The Potency result in test [12] was “inactive”.
